This passage reports growth results from PubChem BioAssay (NCI).

Common to all, as to assay: NCI-60 one-dose screen, 48 h (100 = growth as untreated, 0 = no growth, -100 = all killed)
For one assay, the system named is T-47D breast. As to conditions: 10 µM unless noted.
The subject of another assay is BT-549 breast. Particulars: 10 µM unless noted.
Another assay has as its system MDA-MB-435 melanoma. As to conditions: 10 µM unless noted.
The subject of another assay is SW-620 colon. As to conditions: 10 µM unless noted.
The test system of a further assay is MCF7 breast.
A further assay relates to HCT-116 colon. Particulars: 10 µM unless noted.
For the next assay, the system named is HCC-2998 colon. As to conditions: 10 µM unless noted.
The test system of another assay is KM12 colon. Particulars: 10 µM unless noted.

Values joined by “and” are separate entries in the source; they are usually repeats but may differ in a detail not shown here. Equal values may be shown once. The panel holds about 83,000 compounds, 20% with a hit somewhere; the sample as a whole holds those more often.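 Activity criterion: percent growth below 10, measured after cells in 96-well plates were exposed to a single compound concentration for 48 hours.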 Active and inactive are the calls of the source.

As to `O=C1OC(C(O)C(O)CO)C(O)=C1O` (stereo not given), the growth in the assay with T-47D breast was 103% (inactive) and 83.1% (inactive); in the assay on BT-549 breast, 106% (inactive); in the assay with MDA-MB-435 melanoma, 114% (inactive) and 109% (inactive); in the assay on SW-620 colon, 117% (inactive) and 105% (inactive); with MCF7 breast (10 µM unless noted), 98.9% (inactive) and 97.4% (inactive); with HCT-116 colon, 100% (inactive) and 92.8% (inactive). Besides, the growth with HCC-2998 colon was -23.7% (active) and 98.9% (inactive); in the assay with KM12 colon, 109% (inactive) and 103% (inactive).

Take `COc1ccc2cc1Oc1ccc(cc1)C[C@H]1c3cc(c(OC)cc3CCN1C)Oc1c(OC)c(OC)cc3c1[C@H](C2)N(C)CC3`: the growth with T-47D breast is 93.1% (inactive); in the assay with BT-549 breast, 28.5% (inactive); with MDA-MB-435 melanoma it was 24.7% (inactive); with SW-620 colon it was 40.1% (inactive); in the assay with MCF7 breast (10 µM), 52.7% (inactive); with MCF7 breast (100 µM) it was 98.3% (inactive) and 67.5% (inactive). The values for the growth in the assay with HCT-116 colon, in the assay with HCC-2998 colon and with KM12 colon were 14% (inactive), 0.135% (active) and 15.6% (inactive), respectively.

As to `CC(=O)OC(C)C(=O)NCC(C)O` (stereo not given), the growth in the assay on T-47D breast is 96.3% (inactive); in the assay with BT-549 breast it was 111% (inactive); with MDA-MB-435 melanoma, 111% (inactive); with SW-620 colon it was 94.3% (inactive); in the assay on MCF7 breast (10 µM unless noted), 96.9% (inactive); in the assay on HCT-116 colon it was 95.2% (inactive). For the same compound, the results for the growth in the assay with HCC-2998 colon and in the assay on KM12 colon were 99.4% (inactive) and 102% (inactive), respectively.

On to `O=C(Cc1ccccc1)c1ccc(O)c(Cl)c1`, for which the growth in the assay with T-47D breast is 43.9% (inactive); in the assay with BT-549 breast, 45.3% (inactive); in the assay with MDA-MB-435 melanoma, 41.3% (inactive); in the assay on SW-620 colon, 22.1% (inactive); in the assay on MCF7 breast (10 µM unless noted), 20.4% (inactive); with HCT-116 colon it was 27% (inactive). In addition, the growth in the assay on HCC-2998 colon was 43.4% (inactive); in the assay with KM12 colon, 51.4% (inactive).

Turning to `COc1cc(C(O)C2C(=O)OCC2C2(c3ccc4c(c3)OCO4)SCCCS2)cc(OC)c1OC` (stereo not given), the growth in the assay on T-47D breast is 107% (inactive); in the assay on BT-549 breast, 102% (inactive); in the assay on MDA-MB-435 melanoma, 101% (inactive); in the assay on SW-620 colon it was 102% (inactive); with MCF7 breast (10 µM unless noted) it was 97.6% (inactive); in the assay on HCT-116 colon it was 91.7% (inactive). The growth was 98.5% (inactive) in the assay with HCC-2998 colon and 96.2% (inactive) in the assay with KM12 colon.

For the compound `CC(=O)NCC(=O)c1ccc([N+](=O)[O-])cc1`, the growth in the assay with T-47D breast is 86.3% (inactive); in the assay with BT-549 breast it was 107% (inactive); in the assay on MDA-MB-435 melanoma, 104% (inactive); in the assay on SW-620 colon, 99.5% (inactive); with MCF7 breast (10 µM unless noted), 96.5% (inactive); with HCT-116 colon it was 106% (inactive). For the same compound, the values for the growth in the assay on HCC-2998 colon and in the assay on KM12 colon were 109% (inactive) and 103% (inactive), respectively.

Consider `N#CC(C#N)N=Nc1ccc(Cl)cc1`, for which the growth was -0.279% (active) in the assay on T-47D breast; 77.1% (inactive) in the assay on BT-549 breast; 79.6% (inactive) with MDA-MB-435 melanoma; 15% (inactive) in the assay with SW-620 colon; 27.3% (inactive) with MCF7 breast (10 µM unless noted); 16.9% (inactive) in the assay with HCT-116 colon. Besides, the figures for the growth in the assay with HCC-2998 colon and with KM12 colon were 75.3% (inactive) and 85.9% (inactive), respectively.

`Nc1ccc2c(O)cc(S(=O)(=O)O)cc2c1`: the growth was 85.5% (inactive) and 101% (inactive) in the assay with T-47D breast; 94.9% (inactive) and 119% (inactive) in the assay on BT-549 breast; 104% (inactive) and 113% (inactive) with MDA-MB-435 melanoma; 94.3% (inactive) and 95.3% (inactive) in the assay with SW-620 colon; 95% (inactive) and 96.6% (inactive) in the assay with MCF7 breast (10 µM unless noted); 93.8% (inactive) and 94% (inactive) in the assay with HCT-116 colon. The growth in the assay with HCC-2998 colon was 88.6% (inactive) and 107% (inactive); in the assay with KM12 colon it was 120% (inactive) and 103% (inactive).

Regarding `Cc1cc(-c2cc(C)c(O)c(C)c2)cc(C)c1O`, the growth in the assay with T-47D breast is 93.7% (inactive); in the assay on BT-549 breast it was 65.7% (inactive); with MDA-MB-435 melanoma it was 8.38% (active); in the assay with SW-620 colon, 77.4% (inactive); in the assay on MCF7 breast (10 µM unless noted) it was 91.6% (inactive); in the assay with HCT-116 colon, 83.7% (inactive). Also, the results for the growth in the assay on HCC-2998 colon and with KM12 colon were 92.3% (inactive) and 72.6% (inactive), respectively.

With `O=C1c2c(O)ccc(O)c2C(=O)c2c(NCCNCCO)ccc(NCCNCCO)c21`, the growth is -24% (active) and -46.9% (active) in the assay on T-47D breast; -46.2% (active) and -85.9% (active) with BT-549 breast; -89.9% (active) and -94.9% (active) in the assay with MDA-MB-435 melanoma; -30.8% (active) and -81.8% (active) in the assay with SW-620 colon; -42% (active) with MCF7 breast (10 µM unless noted); -20.2% (active) and -44.9% (active) in the assay with HCT-116 colon. Moreover, the growth in the assay with HCC-2998 colon was -88.5% (active); in the assay with KM12 colon, -11.4% (active) and -25.6% (active).

In the case of `O=CN1CCCCC1`, the growth was 109% (inactive) in the assay on T-47D breast; 97.3% (inactive) in the assay on BT-549 breast; 107% (inactive) with MDA-MB-435 melanoma; 102% (inactive) in the assay with SW-620 colon; 97.6% (inactive) in the assay with MCF7 breast (10 µM unless noted); 104% (inactive) in the assay with HCT-116 colon. Further, the growth is 105% (inactive) in the assay with HCC-2998 colon and 100% (inactive) in the assay on KM12 colon.

`OCCN1CCCCCCC1`: the growth was 95.6% (inactive) in the assay on T-47D breast; 98.2% (inactive) with BT-549 breast; 98.4% (inactive) with MDA-MB-435 melanoma; 108% (inactive) in the assay with SW-620 colon; 99% (inactive) in the assay on MCF7 breast (10 µM unless noted); 97.1% (inactive) in the assay on HCT-116 colon. Further, the figures for the growth in the assay with HCC-2998 colon and with KM12 colon were 100% (inactive) and 110% (inactive), respectively.

For `C#CCOC(=O)Nc1ccccc1`, the growth is 109% (inactive) in the assay on T-47D breast; 106% (inactive) with BT-549 breast; 98.8% (inactive) in the assay with MDA-MB-435 melanoma; 105% (inactive) with SW-620 colon; 87.4% (inactive) in the assay on MCF7 breast (10 µM unless noted); 105% (inactive) in the assay on HCT-116 colon. The growth in the assay with HCC-2998 colon is 100% (inactive); with KM12 colon, 110% (inactive).

For `CC(C)NCC(O)c1ccc(O)c(O)c1` (stereo not given), the growth is 98% (inactive) and 90.5% (inactive) and 102% (inactive) with T-47D breast; 84.7% (inactive) and 79.9% (inactive) and 84% (inactive) with BT-549 breast; 104% (inactive) and 105% (inactive) and 101% (inactive) with MDA-MB-435 melanoma; 104% (inactive) and 107% (inactive) and 93% (inactive) in the assay on SW-620 colon; 100% (inactive) and 85.1% (inactive) and 109% (inactive) in the assay with MCF7 breast (10 µM unless noted); 100% (inactive) and 93.3% (inactive) and 71.7% (inactive) in the assay with HCT-116 colon. Besides, the growth is 105% (inactive) and 117% (inactive) and 108% (inactive) with HCC-2998 colon; 106% (inactive) and 105% (inactive) in the assay with KM12 colon.

Turning to `CC1CCC2(OC1)OC1CC3C4CC=C5CC(O)CCC5(C)C4CCC3(C)C1C2C` (stereo not given), the growth with T-47D breast was 106% (inactive); in the assay with BT-549 breast, 130% (inactive); with MDA-MB-435 melanoma, 116% (inactive); in the assay with SW-620 colon it was 106% (inactive); in the assay with MCF7 breast (10 µM unless noted), 105% (inactive); with HCT-116 colon, 92.2% (inactive). Also, the growth is 112% (inactive) in the assay on HCC-2998 colon and 104% (inactive) in the assay with KM12 colon.

As for `CCCCCCCCCCCCCCCCC(C(=O)O)C(O)(CC(=O)O)C(=O)O` (stereo not given), the growth with T-47D breast is 98.2% (inactive) and 4.81% (active); in the assay with BT-549 breast it was 103% (inactive) and -46.4% (active); in the assay on MDA-MB-435 melanoma, 102% (inactive) and -33.7% (active); with SW-620 colon, 101% (inactive) and -23.5% (active); in the assay with MCF7 breast (10 µM unless noted) it was 95.7% (inactive) and -2.93% (active); with HCT-116 colon, 105% (inactive) and -35.5% (active). The growth in the assay with HCC-2998 colon was 96.9% (inactive); in the assay with KM12 colon it was 105% (inactive) and -34.4% (active).

As to `O=C1OC(c2ccccc2)=N/C1=C\c1ccccc1`, the growth with T-47D breast is 96.4% (inactive); with BT-549 breast it was 96.3% (inactive); with MDA-MB-435 melanoma it was 109% (inactive); with SW-620 colon, 101% (inactive); with MCF7 breast (10 µM unless noted), 98.4% (inactive); in the assay with HCT-116 colon, 102% (inactive). Further, the results for the growth in the assay on HCC-2998 colon and in the assay with KM12 colon were 96.6% (inactive) and 108% (inactive), respectively.

Take `Nc1cc(N)c(N)cc1N`: the growth is 81.7% (inactive) in the assay on T-47D breast; 85.4% (inactive) in the assay with BT-549 breast; -73.8% (active) with MDA-MB-435 melanoma; 7.1% (active) with SW-620 colon; -49.2% (active) in the assay with MCF7 breast (10 µM unless noted); 0.84% (active) with HCT-116 colon. For the same compound, the growth is 101% (inactive) in the assay on HCC-2998 colon and 80.1% (inactive) in the assay on KM12 colon.
